Bioassay records: PubChem, National Center for Advancing Translational Sciences (NCATS)
Compounds with a hit are over-represented: about 21% of the library has one in this group of screens.
DT40 TDP1 CPT = DT40-hTDP1 cell growth loss with CPT. Potency, µM (series often up to 46.2 µM), usual class: inhibitors. chicken DT40 Tdp1-/-;hTDP1 cells + 20 nM CPT, ATP luminescence, 48 h. hit rate 12% among 420,000; also: nearly all actives have a fitted effect of over 55% in size
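Chicken DT40 Tdp1-/- cells complemented with human TDP1, 400 cells/well, exposed to compounds plus 20 nM camptothecin for at least 48 h at 37 C; viability read as ATP content by CellTiter-Glo luminescence.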
D3 antag = blocks the human D3 dopamine receptor; max response, negative = inhibition, %; hit rate 2.5% among 360,000; D3R cells, DiscoveRx beta-arrestin luminescence, antagonist mode; active compounds read low; AID 652054; in the data active = max response below about -50%; inconclusive = no clear call, values can overlap the other calls
Target sequence (P35462 whole entry, looked up): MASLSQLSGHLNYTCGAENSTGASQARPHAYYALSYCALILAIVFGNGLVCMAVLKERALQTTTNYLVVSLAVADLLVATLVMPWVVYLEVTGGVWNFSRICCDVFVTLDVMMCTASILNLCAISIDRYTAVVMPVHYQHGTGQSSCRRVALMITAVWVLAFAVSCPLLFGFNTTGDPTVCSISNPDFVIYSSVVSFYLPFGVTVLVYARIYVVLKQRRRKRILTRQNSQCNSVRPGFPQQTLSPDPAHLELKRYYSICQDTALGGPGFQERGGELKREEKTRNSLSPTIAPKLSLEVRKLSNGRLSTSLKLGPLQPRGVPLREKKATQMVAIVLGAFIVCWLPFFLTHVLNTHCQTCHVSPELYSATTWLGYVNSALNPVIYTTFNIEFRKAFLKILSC
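Cells expressing the human receptor were seeded at 1500 cells/well, incubated overnight at 37 degrees C in 5% CO2, then exposed to library compounds with dopamine controls for 90 minutes at 37 degrees C before luminescent detection.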
TDP1 cell noCPT = qHTS for Inhibitors of human tyrosyl-DNA phosphodiesterase 1 (TDP1): qHTS in cells in absence of CPT; DT40 Tdp1-/- hTDP1 cells, no CPT, ATP luminescence, 48 h; Potency, µM (highest dose often 46.2 µM), usual class: inhibitors; hit rate 15% among 420,000; also: nearly all actives have a fitted effect of over 55% in size
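A cellular qHTS used chicken DT40 cells lacking endogenous Tdp1 but carrying stably transfected human TDP1. Compounds were applied without camptothecin, and cell growth kinetics were judged by ATP-dependent luminescence after ≥48 hr.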
IL1B secr inh = inflammasome signaling inhibition, IL-1 beta readout. AID 743279. THP-1 LPS/ATP IL-1B secretion, AlphaLISA, 16 h; active compounds read low. hit rate 4.7% among 360,000. activity change, % at 57.5 µM; in the data active = activity change below about -50%; inconclusive = mostly about -30% to -49%
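THP-1 cells pretreated 1 hr with compounds (up to 57.5 uM final), then stimulated with LPS (250 ng/mL final) plus ATP (1.25 mM final); secreted IL-1B measured by AlphaLISA after 16 hr, decreased signal indicating inhibition.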
ClpP mod = qHTS Assay for Activators of ClpP | purified B. subtilis ClpP, FRET peptide cleavage, 20 min | hit rate 1.9% among 340,000 | AID 651965, 2013 | Potency, µM (top dose mostly 57.5 µM); active = well fitted falling curve with a large enough effect; inconclusive = small, poorly fitted or top-dose-only effect; inactive = no such curve, though single readings can be large or run the other way; also: the source files actives as falling curves though it sought activators and does not explain the sign; nearly all actives have a fitted effect of over 65% in size
Target sequence (P80244 whole entry, looked up): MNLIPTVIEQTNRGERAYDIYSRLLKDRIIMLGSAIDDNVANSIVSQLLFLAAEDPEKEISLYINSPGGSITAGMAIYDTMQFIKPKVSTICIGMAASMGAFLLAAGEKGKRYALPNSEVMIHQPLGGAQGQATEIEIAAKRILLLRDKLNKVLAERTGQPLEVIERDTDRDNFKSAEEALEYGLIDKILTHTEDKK
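ClpP 10 microg/mL final, pH 8 Tris/KCl buffer with BSA, glycerol, Tween-20; compound pinned in; FRET-FV substrate; RT 20 min; Ex320/Em430; ΔFRET vs ADEP 5.8 microM, DMSO, no enzyme.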
D3 ag = agonists of human D3 dopamine receptor. P35462. D3R DiscoveRx beta-arrestin cells, luminescence, 90 min. max activation, %. hit rate 0.58% among 410,000. AID 652048; in the data active = max activation above about 30%
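Agonist mode: compounds and dopamine controls were applied to plated cells for 90 min at 37 degrees C after an overnight attachment at 1500 cells/well. Luminescent read-out followed 30 - 60 minutes at room temperature with DiscoveRx detection reagent.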
Each line names hits and unclear results; the compound was inactive in the other large screens. Unless noted, calls follow the shape of the dose curve; as a rule, active = well fitted inhibition curve with a large enough effect; inconclusive = small, poorly fitted or top-dose-only effect; inactive = flat fitted curve, though single readings scatter.

Cc1ccccc1N1CC(O)(c2ccccc2)[N+]2=C1SCC2 (configuration not stated)	DT40 TDP1 CPT inconclusive, TDP1 cell noCPT inconclusive
COc1cc(C2(c3ccc(O)c(OC)c3)C(=O)Nc3c(C)cc(Br)cc32)ccc1O	IL1B secr inh -102 (no result: ClpP mod)
Cc1cc(C)c2[nH]c(=O)c(CN(Cc3cccs3)C(=S)NCC3CCCO3)cc2c1 (configuration not stated)	DT40 TDP1 CPT inconclusive, TDP1 cell noCPT 21µM
COc1ccc([N+](=O)[O-])cc1NC(=O)CSc1nc(C)c(C)c(C)n1	DT40 TDP1 CPT inconclusive, TDP1 cell noCPT inconclusive
C=C1CCC2[C@](C)(CO)[C@H](O)CC[C@@]2(C)[C@@H]1C/C=C1\C(=O)OC[C@H]1O (some centres not stated)	DT40 TDP1 CPT 3.7µM, TDP1 cell noCPT 4.6µM, IL1B secr inh -88
O=C(O)C1(Nc2ccc([N+](=O)[O-])cc2[N+](=O)[O-])CCCC1	TDP1 cell noCPT inconclusive
COc1ccc(C)cc1NC(=O)CCn1nc(C)cc1C	TDP1 cell noCPT inconclusive (no result: D3 antag, IL1B secr inh)
Cc1ccc(S(=O)(=O)N2CCN(c3nc(-c4ccc(CN5CCNCC5)s4)nc4ccccc34)CC2)cc1	DT40 TDP1 CPT inconclusive, TDP1 cell noCPT 22µM (no result: D3 antag, IL1B secr inh, D3 ag)
OCCNc1c2ccccc2nc2c(F)c(F)c(F)c(F)c12	DT40 TDP1 CPT 2.06µM, TDP1 cell noCPT 2.31µM, IL1B secr inh -92.6
Cc1ccc(-c2cc(C(=O)N3CCN(C4CCS(=O)(=O)C4)CC3)c3ccccc3n2)cc1 (configuration not stated)	DT40 TDP1 CPT 13µM, TDP1 cell noCPT inconclusive, IL1B secr inh inconclusive, ClpP mod inconclusive
COc1ccc(C2(C)NC(=O)N(CC3CCCCC3)C2=O)cc1 (configuration not stated)	none (no result: ClpP mod)
COc1ccc(CCNC(=O)NC23CC4CC(CC(C4)C2)C3)cc1	DT40 TDP1 CPT inconclusive, TDP1 cell noCPT inconclusive
Cn1c(Cl)c(/C=N/OC(=O)c2ccc(Cl)cc2)c2ccccc21	D3 antag -69.4, TDP1 cell noCPT inconclusive
CC1CCN(C(=O)COc2cccc3c2CCN(C)C3=O)CC1	none (no result: ClpP mod)
O=C(Nc1ccccc1-c1cn2c(CN3CCNCC3)csc2n1)c1cnc2ccccc2n1	DT40 TDP1 CPT 3.55µM, TDP1 cell noCPT 5.62µM (no result: D3 antag, IL1B secr inh, D3 ag)
CC(C)(C)n1nnnc1C(c1ccccc1)N1CCN(c2ccc(F)cc2)CC1 (configuration not stated)	DT40 TDP1 CPT inconclusive, TDP1 cell noCPT inconclusive
C[C@H]1CN([C@@H](C)CO)S(=O)(=O)c2ccc(C#Cc3cccnc3)cc2O[C@@H]1CN(C)C(=O)Nc1ccc2c(c1)OCO2	DT40 TDP1 CPT inconclusive, TDP1 cell noCPT 23µM
O=[N+]([O-])c1ccc(/C=[N+](\[O-])[C@@H]2CCCC[C@@H]2/[N+]([O-])=C/c2ccc([N+](=O)[O-])o2)o1	DT40 TDP1 CPT 7.3µM, D3 antag inconclusive, TDP1 cell noCPT 10µM, IL1B secr inh -92
CC(C)Oc1ccc(CN2CCC2(C)C(=O)Nc2cccc(Oc3ccccc3)c2)cc1 (configuration not stated)	DT40 TDP1 CPT inconclusive, TDP1 cell noCPT inconclusive
Cc1ccc(Nc2nnc(SCC(=O)c3c(N)n(C4CC4)c(=O)[nH]c3=O)s2)cc1C	DT40 TDP1 CPT 20.6µM, TDP1 cell noCPT inconclusive
Cc1ccc(C(=O)Nc2cccc3cccnc23)cc1C	DT40 TDP1 CPT inconclusive, TDP1 cell noCPT inconclusive
O=C(O)c1ccc(N=Cc2c(O)ccc3oc4c(c23)CCCC4)cc1	DT40 TDP1 CPT 16.4µM, TDP1 cell noCPT inconclusive
O=C(O)c1ccc(-n2c(-c3ccc(Br)cc3)n[nH]c2=S)cc1	D3 antag -89
COc1ccccc1NC(=S)N(C(C)C)C(C)c1ccccn1 (configuration not stated)	DT40 TDP1 CPT inconclusive, TDP1 cell noCPT inconclusive
COc1ccc(CCNC(=O)C2CC3Cn4c(nc5ccccc54)C3N2Cc2ccccc2)cc1 (configuration not stated)	DT40 TDP1 CPT inconclusive, TDP1 cell noCPT 18µM
Cc1ccc(C(=O)NNC(=O)c2csc(N3CCOCC3)n2)s1	none
O=C(CN1CCN(c2ccc(O)cc2)CC1)Nc1ccc(S(=O)(=O)N2CCCC2)cc1	D3 ag 98.1 (no result: ClpP mod)
COc1cccc(C=O)c1OC(=O)N1CCOCC1	DT40 TDP1 CPT inconclusive, TDP1 cell noCPT inconclusive (no result: ClpP mod)
CCOc1ccc2nc3cc(NCc4ccc(OC)cc4)ccc3c(N)c2c1	DT40 TDP1 CPT 14.6µM, TDP1 cell noCPT 20.6µM
COC(=O)CSc1nc(C)c(C(=O)Nc2ccccc2C)c(-c2ccc(Cl)cc2)c1C#N	DT40 TDP1 CPT inconclusive, TDP1 cell noCPT inconclusive, IL1B secr inh -76
c1ccc2sc(N3CCN(Cc4ccc5c(c4)OCO5)CC3)nc2c1	none (no result: D3 antag, IL1B secr inh, ClpP mod, D3 ag)
O=C(CCn1c(=O)oc2ccc(Cl)cc21)NCCCN1CCOCC1	none
Cc1ccc(C2(O)CN(c3ccccc3)C3=[N+]2CCS3)cc1 (configuration not stated)	DT40 TDP1 CPT inconclusive, TDP1 cell noCPT inconclusive, IL1B secr inh -75.6
CC#CCN1c2ccccc2[C@]23C[C@@H](C(=O)OC)N(C(=O)c4ccco4)C2=NC(C(=O)OC)=C(C(=O)OC)[C@H]13	DT40 TDP1 CPT inconclusive, TDP1 cell noCPT inconclusive
N#CCCN1CCN(CCC#N)CC1	none
Cc1ccc(OCCSc2nc3ccccc3n2CC(=O)N2CCCCC2)cc1C	DT40 TDP1 CPT inconclusive, TDP1 cell noCPT inconclusive (no result: D3 antag, IL1B secr inh)
CCOc1ccc2c3c(c(=O)oc2c1OCC)CCCC3	DT40 TDP1 CPT inconclusive, TDP1 cell noCPT inconclusive, IL1B secr inh -52.3, ClpP mod inconclusive
CC(C)(C)OC(=O)NCCc1nnc(SCC(=O)c2ccc(Cl)cc2)o1	DT40 TDP1 CPT 23µM, TDP1 cell noCPT inconclusive
Cc1ccc(S(=O)(=O)c2nnn3c2nc(N2CCC(C(N)=O)CC2)c2ccccc23)cc1	IL1B secr inh inconclusive
Cc1cccc(N2CCN(C(=O)CCS(=O)(=O)c3ccc4c(c3)NC(=O)CO4)CC2)c1C	DT40 TDP1 CPT inconclusive, TDP1 cell noCPT inconclusive
CN(C)CCCN(C(=O)c1cccs1)c1nc(-c2ccccc2)cs1	DT40 TDP1 CPT inconclusive, D3 antag -52.6, TDP1 cell noCPT inconclusive, IL1B secr inh inconclusive
CN(C)c1ccc(NC(=O)CSc2nnc(-c3ccco3)c(-c3ccco3)n2)cc1	DT40 TDP1 CPT inconclusive, TDP1 cell noCPT 16µM (no result: ClpP mod)
CCN(CC)CCCNC(=O)c1sc2ncn(CC(=O)Nc3ccc(C)c(Cl)c3)c(=O)c2c1C	DT40 TDP1 CPT inconclusive, TDP1 cell noCPT inconclusive
CC(=O)c1cccc(NC(=O)CSc2nnc3ccc(-c4ccc(Br)cc4)nn23)c1	none (no result: D3 antag, IL1B secr inh)
CC(C)(Cc1c[nH]c2ccccc12)NCC(O)COc1ccccc1C#N (configuration not stated)	DT40 TDP1 CPT 21µM, TDP1 cell noCPT 24µM (no result: D3 antag, IL1B secr inh, ClpP mod)
CC(C)CNc1ncnc2c1ncn2[C@H]1CN(Cc2cccc3ccccc23)C[C@@H](CO)O1	DT40 TDP1 CPT 18µM, TDP1 cell noCPT inconclusive
CC(C)N(C1=N/C(=C\c2ccco2)C(=O)N1c1ccccc1)C(C)C	DT40 TDP1 CPT 13µM, TDP1 cell noCPT inconclusive
Cc1cc(-c2nc3cc(F)ccc3s2)ccc1N	IL1B secr inh -75.5, ClpP mod inconclusive
COc1cccc(NC(=O)CSC2=Nc3ccccc3C3=NC(CC(=O)NCCc4ccccc4)C(=O)N23)c1 (configuration not stated)	none (no result: D3 antag, IL1B secr inh)
